Reference: PubChem BioAssay (NCI)
This is part of a sample that, as a whole, favours compounds with a hit. Of some 83,000 tested, about 20% had one in any assay.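 The endpoint reported here, percent growth, reads 100 for growth as untreated, 0 for no net growth and -100 for all cells dead.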 A number with no mark means an inactive call. Active and inactive are the calls of the source. How the source made its calls: active means growth percent below 10; inactive means the rest.

Tests used:
Experiment in all cases: NCI-60 one-dose screen, 48 h (100 = growth as untreated, 0 = no growth, -100 = all killed)
Conditions in all cases: 10 µM unless noted
NCI-H23 lung = tested on: NCI-H23 lung
NCI-H226 lung = tested on: NCI-H226 lung
NCI-H322M lung = tested on: NCI-H322M lung
HOP-62 NSCLC = tested on: HOP-62 NSCLC
NCI-H460 lung = tested on: NCI-H460 lung
HOP-92 NSCLC = tested on: HOP-92 NSCLC
NCI-H522 lung = tested on: NCI-H522 lung
A549/ATCC NSCLC = tested on: A549/ATCC NSCLC
786-0 renal = tested on: 786-0 renal
COLO 205 colon = tested on: COLO 205 colon
DU-145 prostate = tested on: DU-145 prostate
K-562 leukemia = tested on: K-562 leukemia
MALME-3M melanoma = tested on: MALME-3M melanoma
MDA-MB-231 breast = tested on: MDA-MB-231 breast
RXF 393 renal = tested on: RXF 393 renal
SF-268 CNS = tested on: SF-268 CNS
SF-295 CNS = tested on: SF-295 CNS
SF-539 CNS = tested on: SF-539 CNS
UACC-257 melanoma = tested on: UACC-257 melanoma
M14 melanoma = tested on: M14 melanoma

SMILES	growth (NCI-H23 lung)	growth (NCI-H226 lung)	growth (NCI-H322M lung)	growth (HOP-62 NSCLC)	growth (NCI-H460 lung)	growth (HOP-92 NSCLC)	growth (NCI-H522 lung)	growth (A549/ATCC NSCLC)	growth (786-0 renal)	growth (COLO 205 colon)	growth (DU-145 prostate)	growth (K-562 leukemia)	growth (MALME-3M melanoma)	growth (MDA-MB-231 breast)	growth (RXF 393 renal)	growth (SF-268 CNS)	growth (SF-295 CNS)	growth (SF-539 CNS)	growth (UACC-257 melanoma)	growth (M14 melanoma)
O=C1CC(c2ccc3c(c2)OCO3)Nc2ccccc21 (stereo not given)	40.2%	65.3%	51.3%	24.2%	10.5%	20.5%	19.8%	21.8%	42.2%	-16.4% (active)	7.64% (active)	12.4%	46%	38.9%	-22% (active)	43.1%	4.53% (active)	0.134% (active)	42.3%	-15.8% (active)
CSc1nc(N)c(N=Nc2ccc(S(=O)(=O)Nc3nnc(C)s3)cc2)c(=O)[nH]1	107%	100%	109%	104%	106%	108%	103%	115%	114%	96.3%	101%	138%	109%	103%	110%	101%	133%	109%	117%	101%
C#CCC(C(=O)OCC)C(=O)OCC	100%	98.5%	100%	102%	109%	108%	99.1%	100%	107%	105%	101%	102%	110%	101%	128%	104%	103%	101%	108%	105%
CCCCOC(=O)c1c(C)[nH]c(/C=C2\N=C(c3ccc[nH]3)C=C2OC)c1C	-11.3% (active)	-0.091% (active)	-10.5% (active)	2.13% (active)	6.62% (active)	-17% (active)	-41.3% (active)	-9.07% (active)	-32.6% (active)	-29.2% (active)	18.5%	9.48% (active)	-56.5% (active)	-49.7% (active)	-12.6% (active)	19.9%	-61.9% (active)	-36.2% (active)	-12% (active)	-18.6% (active)
COc1ccc2nc3c(cc2c1)C(=O)CC(C(F)(F)F)C3 (stereo not given)	50.5%	39.8%	37.4%	47.7%	10.5%	66.2%	31.1%	39.3%	53.7%	9.86% (active)	4.31% (active)	16.7%	49.6%	60%	-1.91% (active)	57.4%	45.3%	22.6%	82%	8.65% (active)
COCCCNc1nc(NC(=O)c2cc(Br)cc(C(F)(F)F)c2)cc(-c2cccnc2)n1	103%	91.8%	99.9%	91.8%	85.7%	57.9%	83.6%	82%	85.8%	96.4%	100%	73.3%	99.7%	75.8%	103%	90.5%	89.2%	94%	91%	96.5%
COc1ccc2c(c1)C(C)Cc1c(Cl)nc(C)nc1N2C (stereo not given)	25.8%	38.6%	58.8%	29.4%	12.3%	41.7%	-17% (active)	21.8%	38.2%	-20.9% (active)	34%	11.7%	80.7%	19%	-0.792% (active)	43.2%	7.77% (active)	4.64% (active)	78.1%	13.5%
Fc1cc2[nH]ncc2c2c3c(c(-c4cn[nH]c4C(F)(F)F)nc12)C1CCC3C1 (stereo not given)	-4.72% (active)	4.86% (active)	0.591% (active)	-19.4% (active)	1.8% (active)	17.1%	-2.89% (active)	-6.2% (active)	2.72% (active)	-74.7% (active)	4.96% (active)	19.4%	9.41% (active)	-5.18% (active)	-89.8% (active)	3.13% (active)	8.79% (active)	-32.4% (active)	0.635% (active)	-6.09% (active)
CCN(CC)CCCOc1ccc2c(c1)O/C(=C\c1cccc(OC)c1)C2=O	83.9%	87.8%	89.8%	104%	87.2%	84.3%	98.8%	93.5%	93.8%	94.7%	86.8%	21.5%	90.5%	87.1%	85.6%	86.1%	93.4%	86.7%	100%	92.6%
C=C(C)[C@@H]1CC[C@]2(C(=O)NCCCN)CC[C@]3(C)[C@H](CC[C@@H]4[C@@]5(C)CC[C@H](O)C(C)(C)[C@@H]5CC[C@]43C)[C@@H]12	-8.47% [100 µM] (active)	36.6% [100 µM]	-68.8% [100 µM] (active)	-26.8% [100 µM] (active)	-43.2% [100 µM] (active)	-55.5% [100 µM] (active)	-17% [100 µM] (active)	-4.7% [100 µM] (active)	-22.6% [100 µM] (active)	7.82% [100 µM] (active)	-100% [100 µM] (active)	1.1% [100 µM] (active)	-18.8% [100 µM] (active)	-47.8% [100 µM] (active)	-42.3% [100 µM] (active)	-16.9% [100 µM] (active)	-26.4% [100 µM] (active)	-36.2% [100 µM] (active)	-46.7% [100 µM] (active)	5.07% [100 µM] (active)
O=C(OCc1ccc2c(Cl)cc(Cl)c(O)c2n1)N1CCNCC1	47.1%	42.2%	47.1%	22.9%	15.4%	44.9%	42.4%	17.3%	61.1%	54.3%	47.7%	19.1%	64.6%	54.3%	45.4%	35%	24.2%	52.4%	40.5%	43.6%
Cc1ccc(Cn2c(O)c(N=NC(=O)c3ccc(S(N)(=O)=O)cc3)c3ccccc32)cc1	101%	93.9%	99.1%	106%	104%	106%	97.3%	93.8%	105%	115%	107%	99.2%	97.1%	97.2%	91.2%	98.6%	101%	108%	98%	112%
C=CCCCCOc1ccccc1-c1cnc(OCCCCC=C)n1C	76%	92.2%	72%	77.2%	55.6%	75.2%	12.6%	50.3%	107%	46%	92.6%	30.5%	62.8%	66.5%	90.5%	79.6%	70.1%	81%	66.6%	72.6%
CCCCCCCCCN(CCCCCCCCC)C(C)C(=O)c1ccc2cc(Br)c3ccccc3c2c1 (stereo not given)	77.6%	102%	116%	95.6%	110%	72.8%	96.5%	86.1%	90.4%	81.9%	88.6%	39.2%	118%	68.9%	99.4%	87.1%	100%	81.2%	98.7%	55.7%
Nc1ccc(NC(=O)c2ccccc2)c2c1C(=O)c1ccccc1C2=O	96.1%	89.5%	99.1%	107%	104%	80.2%	111%	97%	103%	109%	98.5%	105%	89.5%	94.7%	106%	99.3%	105%	103%	88.8%	100%
